The source made the active and inactive calls. The calls were made as follows: active = hit-call score of the fitted dose curve at least 0.9, where 1 is the maximum; inactive = score below 0.9.

What all share (settings): mRNA level, 48 h; actives raise or lower the signal
Read-out in experiment [1]: Apoptosis regulator Bcl-2 (Homo sapiens) (UniProt P10415)
The experiment is described as follows: LTEA_HepaRG_BCL2: Life Technologies and Expression Analysis (LTEA) Assay for Bcl-2 gene using HepaRG (AID 2283475). In short, it runs like this: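 Each chemical was tested in duplicate on HepaRG cultures held in serum-free induction medium for 48 h, highest concentration 100 uM with half-log dilutions. Transcript levels came from multiplexed qRT-PCR, normalised to housekeeping genes; activity was scored in either direction relative to DMSO.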

Read-out in experiment [2]: Bcl-2 (BID) gene, BID (gene 637)
The experiment is described as follows: LTEA_HepaRG_BID: Life Technologies and Expression Analysis (LTEA) Assay for Bcl-2 (BID) gene using HepaRG (AID 2283476). The method in brief:
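Assay used HepaRG hepatic cells treated 48 h in serum-free medium with half-log dilutions from 100 uM. Endpoint: BID mRNA, qRT-PCR, normalized to ACTB/GAPDH/POLR2A.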

Read-out in another experiment: Caspase-3 (Homo sapiens) (UniProt P42574)
The experiment can be described thus: LTEA_HepaRG_CASP3: Life Technologies and Expression Analysis (LTEA) Assay for cysteine-aspartic acid protease (CASP3) using HepaRG (AID 2283477). The method in brief: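 Differentiated human HepaRG cells in serum-free induction medium were exposed 48 h to 8-point half-log concentrations from 100 uM (0.5% DMSO vehicle). CASP3 mRNA was measured by qRT-PCR, normalised to ACTB, GAPDH and POLR2A, with bidirectional fitting against DMSO.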

Read-out in experiment [3]: Cytochrome P450 (CYP24A1), CYP24A1 (gene 1591)
The experiment is described as follows: LTEA_HepaRG_CYP24A1: Life Technologies and Expression Analysis (LTEA) Assay for Cytochrome P450 (CYP24A1) using HepaRG (AID 2283478). In short, it runs like this:
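Differentiated HepaRG cells, pre-cultured 48 h, were exposed in duplicate for 48 h in serum-free induction medium to 8 half-log concentrations (top 100 uM, 0.5% DMSO). CYP24A1 mRNA was quantified by TaqMan qRT-PCR, normalized to ACTB/GAPDH/POLR2A, fitted bidirectionally versus DMSO.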

Read-out in experiment [4]: Cytochrome P450 (CYP1A2), CYP1A2 (gene 1544)
The experiment can be described thus: LTEA_HepaRG_CYP1A2: Life Technologies and Expression Analysis (LTEA) Assay for Cytochrome P450 (CYP1A2) using HepaRG (AID 2283479). In short, it runs like this:
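Differentiated human HepaRG cells in serum-free induction medium were exposed in duplicate for 48 h to 8-point half-log concentrations up to 100 uM in 0.5% DMSO. CYP1A2 mRNA measured by qRT-PCR, normalized to ACTB, GAPDH, POLR2A; bidirectional fit vs DMSO.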

Read-out in experiment [5]: cysteine-aspartic acid protease (CASP8), CASP8 (gene 841)
The experiment can be described thus: LTEA_HepaRG_CASP8: Life Technologies and Expression Analysis (LTEA) Assay for cysteine-aspartic acid protease (CASP8) using HepaRG (AID 2283480). The method in brief: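 qRT-PCR readout of CASP8 mRNA, normalized to three housekeeping genes, after 48 h chemical exposure of HepaRG cells; 8-point half-log series, top 100 uM, 0.5% DMSO vehicle. Bidirectional curve fitting against DMSO baseline.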

Read-out in experiment [6]: Cytochrome P450 (CYP2B6), CYP2B6 (gene 1555)
The experiment is described as follows: LTEA_HepaRG_CYP2B6: Life Technologies and Expression Analysis (LTEA) Assay for Cytochrome P450 (CYP2B6) using HepaRG (AID 2283481). In short, it runs like this: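 Differentiated HepaRG cells, serum-free induction medium, exposed 48 h in duplicate to 8-point half-log concentrations from 100 uM in 0.5% DMSO. CYP2B6 mRNA by qRT-PCR, normalized to ACTB, GAPDH, POLR2A; bidirectional fit versus DMSO.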

Read-out in experiment [7]: Cytochrome P450 2C19 (Homo sapiens) (UniProt P33261)
The experiment is described as follows: LTEA_HepaRG_CYP2C19: Life Technologies and Expression Analysis (LTEA) Assay for CYP2C19 using HepaRG (AID 2283482). The method in brief:
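Differentiated human HepaRG cells were exposed for 48 h in serum-free induction medium to 8 concentrations (top 100 uM, half-log steps, 0.5% DMSO). CYP2C19 mRNA was measured by qRT-PCR, normalized to ACTB/GAPDH/POLR2A, and fitted bidirectionally against DMSO.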

Read-out in a further experiment: CYP2C8 (gene 1558)
The experiment is described as follows: LTEA_HepaRG_CYP2C8: Life Technologies and Expression Analysis (LTEA) Assay for CYP2C8 using HepaRG (AID 2283483). In short, it runs like this:
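HepaRG (human liver line), 48 h chemical exposure, 8-pt half-log series from 100 uM, 0.5% DMSO vehicle. Readout: CYP2C8 transcript by qRT-PCR, housekeeping-normalized. Bidirectional fit vs DMSO baseline.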

Read-out in a further experiment: CYP2C9 (gene 1559)
The experiment is described as follows: LTEA_HepaRG_CYP2C9: Life Technologies and Expression Analysis (LTEA) Assay for CYP2C9 using HepaRG (AID 2283484). The method in brief:
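HepaRG, 48 h dosing, 8-pt half-log series, top 100 uM, 0.5% DMSO vehicle. Read-out: CYP2C9 transcript by TaqMan qRT-PCR, housekeeping-normalized (ACTB/GAPDH/POLR2A). Gain or loss fitted vs DMSO baseline.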

Read-out in another experiment: CYP2E1 (gene 1571)
The experiment can be described thus: LTEA_HepaRG_CYP2E1: Life Technologies and Expression Analysis (LTEA) Assay for CYP2E1 using HepaRG (AID 2283485). The method in brief:
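Assay uses 48 h exposure of HepaRG hepatic cells, eight concentrations to 100 uM. Expression of CYP2E1 is quantified by TaqMan qRT-PCR with ACTB, GAPDH and POLR2A normalization; curves fitted in both directions relative to vehicle.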

Read-out in the next experiment: CYP4A11 (gene 1579)
The experiment can be described thus: LTEA_HepaRG_CYP4A11: Life Technologies and Expression Analysis (LTEA) Assay for CYP4A11 using HepaRG (AID 2283486). In short, it runs like this: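 Differentiated HepaRG cells, serum-free induction medium, exposed 48 h in duplicate to 8-point half-log series from 100 uM in 0.5% DMSO. CYP4A11 mRNA measured by qRT-PCR, normalized to ACTB, GAPDH, POLR2A; bidirectional fit versus DMSO.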

Read-out in experiment [8]: Cytochrome P450 3A4 (Homo sapiens) (UniProt P08684)
The experiment is described as follows: LTEA_HepaRG_CYP3A4: Life Technologies and Expression Analysis (LTEA) Assay for CYP3A4 using HepaRG (AID 2283487). The method in brief: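 HepaRG, 48 h exposure, 8-pt CRC from 100 uM (half-log), 0.5% DMSO, duplicates; serum-free induction medium. Readout: CYP3A4 mRNA, qRT-PCR, ACTB/GAPDH/POLR2A normalization. Bidirectional fit vs DMSO.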

Read-out in experiment [9]: DNA damage-inducible transcript 3 (DDIT3), DDIT3 (gene 1649)
The experiment can be described thus: LTEA_HepaRG_DDIT3: Life Technologies and Expression Analysis (LTEA) Assay for DNA damage-inducible transcript 3 (DDIT3) using HepaRG (AID 2283488). In short, it runs like this: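 Eight-point concentration-response (100 uM highest, half-log dilutions) in HepaRG, 48 h, duplicate wells. Endpoint: qRT-PCR mRNA, normalized (ACTB, GAPDH, POLR2A), bidirectional fitting with DMSO as baseline.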

Read-out in experiment [10]: Pro-epidermal growth factor (Homo sapiens) (UniProt P01133)
The experiment is described as follows: LTEA_HepaRG_EGF: Life Technologies and Expression Analysis (LTEA) Assay for Epidermal growth factor (EGF) using HepaRG (AID 2283489). In short, it runs like this:
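Differentiated human HepaRG cells, plated 48 h then switched to serum-free induction medium, were exposed for 48 h to test chemicals (8-point half-log series, top 100 uM, 0.5% DMSO). EGF mRNA was quantified by qRT-PCR, normalized to ACTB, GAPDH, POLR2A.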

Read-out in experiment [11]: Early growth response protein 1 (EGR1) transcription factor, EGR1 (gene 1958)
The experiment is described as follows: LTEA_HepaRG_EGR1: Life Technologies and Expression Analysis (LTEA) Assay for Early growth response protein 1 (EGR1) transcription factor using HepaRG (AID 2283490). In short, it runs like this: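 HepaRG, 48 h exposure, 8-pt half-log series from 100 uM, 0.5% DMSO vehicle; EGR1 transcript by TaqMan qRT-PCR (Fluidigm array), housekeeping-normalized; bidirectional fit relative to DMSO baseline.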

Read-out in experiment [12]: Ezrin (EZR), EZR (gene 7430)
The experiment can be described thus: LTEA_HepaRG_EZR: Life Technologies and Expression Analysis (LTEA) Assay for Ezrin (EZR) using HepaRG (AID 2283491). The method in brief: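 Read-out is EZR transcript level by qRT-PCR, normalized to three housekeeping genes and fitted bidirectionally against the DMSO control. Human HepaRG cells received test chemicals for 48 h at eight half-log concentrations up to 100 uM in 0.5% DMSO.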

Read-out in experiment [13]: Cytochrome P450 3A7 (Homo sapiens) (UniProt P24462)
The experiment can be described thus: LTEA_HepaRG_CYP3A7: Life Technologies and Expression Analysis (LTEA) Assay for CYP3A7 using HepaRG (AID 2283492). The method in brief:
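HepaRG cells plated 48 h, then dosed in serum-free induction medium for 48 h at 8 concentrations (top 100 uM, half-log steps, 0.5% DMSO). CYP3A7 mRNA by qRT-PCR, normalised to ACTB/GAPDH/POLR2A; bidirectional fit versus DMSO.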

Read-out in another experiment: CYP3A5 (gene 1577)
The experiment can be described thus: LTEA_HepaRG_CYP3A5: Life Technologies and Expression Analysis (LTEA) Assay for CYP3A5 using HepaRG (AID 2283493). In short, it runs like this: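 Readout was CYP3A5 mRNA by qRT-PCR. HepaRG cultures were exposed for 48 h in serum-free induction medium to chemicals at up to 100 uM, and responses were fitted in both directions relative to DMSO vehicle.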

Read-out in experiment [14]: Fatty Acid-Binding Protein 1 (FABP1), FABP1 (gene 2168)
The experiment can be described thus: LTEA_HepaRG_FABP1: Life Technologies and Expression Analysis (LTEA) Assay for Fatty Acid-Binding Protein 1 (FABP1) using HepaRG (AID 2283494). The method in brief:
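qRT-PCR readout of FABP1 transcript (normalized to three housekeeping genes) after 48 h chemical exposure of HepaRG cells; eight concentrations, half-log steps, max 100 uM, 0.5% DMSO vehicle; gain or loss fitted relative to DMSO baseline.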

Sequence of Cytochrome P450 2C19 (Homo sapiens) (P33261 whole entry, looked up): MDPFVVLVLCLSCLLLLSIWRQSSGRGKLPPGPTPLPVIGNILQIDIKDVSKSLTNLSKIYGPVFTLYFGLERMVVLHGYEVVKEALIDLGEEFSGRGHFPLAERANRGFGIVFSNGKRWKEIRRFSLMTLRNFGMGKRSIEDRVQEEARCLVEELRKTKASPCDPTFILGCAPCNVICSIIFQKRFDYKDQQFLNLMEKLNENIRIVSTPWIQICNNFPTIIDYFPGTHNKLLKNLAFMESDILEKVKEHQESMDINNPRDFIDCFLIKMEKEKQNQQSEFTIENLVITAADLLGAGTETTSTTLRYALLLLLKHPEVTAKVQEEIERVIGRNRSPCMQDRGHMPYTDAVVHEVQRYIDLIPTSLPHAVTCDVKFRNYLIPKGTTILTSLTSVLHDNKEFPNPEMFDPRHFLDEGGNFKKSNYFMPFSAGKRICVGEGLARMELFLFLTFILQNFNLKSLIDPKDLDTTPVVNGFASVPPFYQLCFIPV
Sequence of Apoptosis regulator Bcl-2 (Homo sapiens) (P10415 whole entry, looked up): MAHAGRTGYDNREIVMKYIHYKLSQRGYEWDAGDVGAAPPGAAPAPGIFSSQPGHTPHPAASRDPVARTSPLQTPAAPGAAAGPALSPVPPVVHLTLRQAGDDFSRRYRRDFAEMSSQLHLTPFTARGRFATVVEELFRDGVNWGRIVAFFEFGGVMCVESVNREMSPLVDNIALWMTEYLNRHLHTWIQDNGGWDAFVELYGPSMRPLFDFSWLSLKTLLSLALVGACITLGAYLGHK
Sequence of Cytochrome P450 3A4 (Homo sapiens) (P08684 whole entry, looked up): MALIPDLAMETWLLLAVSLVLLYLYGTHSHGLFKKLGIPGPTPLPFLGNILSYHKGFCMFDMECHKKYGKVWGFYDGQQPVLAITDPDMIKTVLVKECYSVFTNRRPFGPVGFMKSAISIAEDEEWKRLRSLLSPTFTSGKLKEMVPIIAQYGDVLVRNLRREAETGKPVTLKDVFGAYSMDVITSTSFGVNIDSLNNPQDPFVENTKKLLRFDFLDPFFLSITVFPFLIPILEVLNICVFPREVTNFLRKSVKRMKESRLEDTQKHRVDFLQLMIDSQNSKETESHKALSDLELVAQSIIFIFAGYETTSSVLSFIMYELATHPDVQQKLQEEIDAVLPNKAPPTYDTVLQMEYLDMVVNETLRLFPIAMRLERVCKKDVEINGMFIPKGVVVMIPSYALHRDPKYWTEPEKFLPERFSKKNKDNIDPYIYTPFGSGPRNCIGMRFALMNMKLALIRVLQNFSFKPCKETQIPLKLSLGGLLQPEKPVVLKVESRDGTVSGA
Sequence of Caspase-3 (Homo sapiens) (P42574 whole entry, looked up): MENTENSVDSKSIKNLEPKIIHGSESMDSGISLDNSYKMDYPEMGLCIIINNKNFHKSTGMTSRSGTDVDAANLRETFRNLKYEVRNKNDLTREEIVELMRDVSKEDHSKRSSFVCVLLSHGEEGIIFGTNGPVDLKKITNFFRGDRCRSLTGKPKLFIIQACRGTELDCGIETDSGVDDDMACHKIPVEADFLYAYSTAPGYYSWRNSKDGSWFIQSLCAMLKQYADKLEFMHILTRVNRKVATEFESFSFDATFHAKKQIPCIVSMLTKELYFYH
Sequence of Cytochrome P450 3A7 (Homo sapiens) (P24462 whole entry, looked up): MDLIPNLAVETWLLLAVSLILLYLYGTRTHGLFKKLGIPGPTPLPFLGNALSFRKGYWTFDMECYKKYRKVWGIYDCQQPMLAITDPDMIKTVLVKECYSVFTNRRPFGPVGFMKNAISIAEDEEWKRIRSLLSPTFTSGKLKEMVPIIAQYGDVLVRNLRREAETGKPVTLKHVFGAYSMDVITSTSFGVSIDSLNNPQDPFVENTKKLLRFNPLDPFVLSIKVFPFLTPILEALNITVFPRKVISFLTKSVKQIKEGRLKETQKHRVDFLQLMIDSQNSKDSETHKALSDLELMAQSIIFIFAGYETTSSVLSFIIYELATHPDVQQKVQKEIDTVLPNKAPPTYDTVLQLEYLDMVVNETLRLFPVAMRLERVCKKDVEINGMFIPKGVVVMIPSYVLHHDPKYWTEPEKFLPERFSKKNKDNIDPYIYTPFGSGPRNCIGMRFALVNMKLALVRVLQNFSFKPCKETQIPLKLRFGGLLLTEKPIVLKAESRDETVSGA

Turning to `ClC1=C(Cl)C(Cl)(Cl)C(Cl)=C1Cl`, the compound was classed as inactive (in experiment [1]; in experiment [2]; with Caspase-3 (Homo sapiens); in experiment [3]; in experiment [4]; in experiment [5]). Besides, the result (in [6]; in experiment [7]; with CYP2C8 (gene 1558); in the experiment with CYP2C9 (gene 1559); in the experiment with CYP2E1 (gene 1571); with CYP4A11 (gene 1579)) was inactive. Further, the result in experiment [8], in [9], in [10], in experiment [11], in [12] and in [13] was inactive. For the same compound, the outcome (in the experiment with CYP3A5 (gene 1577); in experiment [14]) was inactive.

In the case of `Cc1cc(C)c(O)c(C)c1`, the result (in experiment [1]; in experiment [2]; with Caspase-3 (Homo sapiens); in [3]; in experiment [4]; in experiment [5]) was inactive. The compound was called inactive (with CYP4A11 (gene 1579); in experiment [9]; in experiment [10]; in [11]; in experiment [12]; in the experiment with CYP3A5 (gene 1577)). Besides, the outcome in [14] was inactive. Moreover, the AC50 – broadly, the concentration giving half of the maximal activity seen – is 3.65 µM (active) in [6]; 9.18 µM (active) in experiment [7]; 5.03 µM (active) with CYP2C8 (gene 1558); 6.31 µM (active) with CYP2C9 (gene 1559); 13.4 µM (active) with CYP2E1 (gene 1571); 13.7 µM (active) in experiment [8].

`CCCOc1sc(C(=O)N2CCC(c3cc(CN)ccc3F)CC2)c(C)c1Br`: the compound was classed as inactive (in [1]; in the experiment with Caspase-3 (Homo sapiens); in experiment [3]; in experiment [4]; in [5]; in [7]). For the same compound, the compound was called inactive (in the experiment with CYP2C8 (gene 1558); in the experiment with CYP2C9 (gene 1559); with CYP2E1 (gene 1571); in the experiment with CYP4A11 (gene 1579); in experiment [8]; in [9]). The compound was classed as inactive (in experiment [10]; in experiment [11]; in experiment [12]; in experiment [13]; with CYP3A5 (gene 1577); in [14]). The AC50 is 53.9 nM (active) in experiment [2] and 1.96 µM (active) in experiment [6].

These data come from PubChem BioAssay (EPA / NIEHS).
